Laboratory results published in PubChem BioAssay (EPA / NIEHS).
Where “and” joins values, the source holds several entries; their conditions need not be identical. Equal values may be shown once. Results filed as inconclusive are left out. More than one record can exist for a structure, and the calls need not agree. Calls of active or inactive are those of the source. How the source made its calls: active means hit-call score of the fitted dose curve at least 0.9, where 1 is the maximum; inconclusive means response in the unintended direction; inactive means score below 0.9.

Assay: Tanguay_ZF_120hpf_TRUN_legacy: (Legacy) Oregon State University Tanguay Lab 120 Hour Post-fertilization zebrafish Assay for Truncated Body (AID 2283655)
Protocol: Tanguay_ZF_120hpf_legacy is a whole embryo, multiplexed endpoint assay using zebrafish larvae exposed for 120 hours post fertilization on a 96-well plate.Tanguay_ZF_120hpf_TRUN_legacy is one of one assay component(s) measured or calculated from the Tanguay_ZF_120hpf_legacy assay. It is designed to make measurements of zebrafish development as detected with brightfield microscopy of developing zebrafish embryos.Data from the assay component Tanguay_ZF_120hpf_TRUN_legacy was analyzed into 1 assay endpoints. This assay endpoint, Tanguay_ZF_120hpf_TRUN_legacy, was analyzed in the positive analysis fitting direction relative to DMSO as the negative control and baseline of activity. Using a type of morphology reporter, gain-of-signal activity can be used to understand changes in developmentals as they relate to the whole embryo. To generalize the intended target to other relatable targets, this assay endpoint is annotated to the zebrafish development intended target family, where the subfamily is embryonic morphogenesis.
Zebrafish husbandry: Tropical 5D wild-type adult zebrafish were housed in at an approximate density of 1000 per 100 gallon tank at the Sinnhuber Aquatic Research Laboratory, Oregon State University, Corvallis, OR. Each tank was kept at standard laboratory conditions of 28C on a 14-h light/10-h dark photoperiod in fish water consisting of reverse osmosis water supplemented with a commercially available salt (Instant Ocean). Spawning funnels were placed into the tanks the night prior, and embryos were collected and staged. To increase bioavailability, the chorion was enzymatically removed using pronase (63.6mg/ml, >/= 3.5U/mg, Sigma-Aldrich: P5147) at 4 hours post fertilization (hpf) using a custom automated dechorionator.Chemical exposures: Six hpf dechorionated embryos were placed 1 embryo per well in a 96-well plate prefilled with 90 ul of EM using automated embryo placement systems (AEPS). Ten microliters of each row of dilution plate 2 was added to 2 exposure plates. The final DMSO concentration used was 0.64% (vol/vol). Thirty-two embryos were also exposed to 5uM trimethyltin chloride (positive control). Plates were sealed to prevent evaporation and foil covered to reduce light exposure and kept in a 28C incubator. Embryos were statically exposed until 120 hpf. At 24 hpf, embryos were assessed for photomotor response using a custom photomotor response analysis tool (PRAT) and for developmental toxicity endpoints (MO24: mortality at 24 hpf, DP: developmental progression, SM: spontaneous movement, and NC: notochord distortion). At 120 hpf, locomotor activity was measured using Viewpoint Zebralab and assessed for 18 endpoints. Zebrafish acquisition and analysis program (ZAAP), a custom program designed to inventory, acquire, and manage zebrafish data, was used to collect developmental endpoints as either present or absent (i.e., binary responses were recorded). If mortality occurred for an embryo (at either 24 or 120 hpf), the non-mortality endpoints were not measured.

SMILES	outcome	AC50
COc1nn(CSP(=S)(OC)OC)c(=O)s1	inactive	–
CCC(C)(NC(=O)c1cc(Cl)c(C)c(Cl)c1)C(=O)CCl (stereo not given)	inactive	–
CC1(C)C(C=C(Cl)Cl)C1C(=O)OC(C#N)c1ccc(F)c(Oc2ccccc2)c1 (stereo not given)	inactive	–
COP(=S)(OC)Oc1ccc(SC)c(C)c1	inactive	–
CNC(=O)Oc1cccc(N=CN(C)C)c1	inactive	–
N#CN	inactive	–
O=S1OCC2C(CO1)C1(Cl)C(Cl)=C(Cl)C2(Cl)C1(Cl)Cl (stereo not given)	inactive	–
CC[C@H](C)[C@H]1O[C@]2(C=C[C@@H]1C)C[C@@H]1C[C@@H](C/C=C(\C)[C@@H](O[C@H]3C[C@H](OC)[C@@H](O[C@H]4C[C@H](OC)[C@@H](O)[C@H](C)O4)[C@H](C)O3)[C@@H](C)/C=C/C=C3\CO[C@@H]4[C@H](O)C(C)=C[C@@H](C(=O)O1)[C@]34O)O2 (tested in a mixture with another compound)	inactive	–
CC(C)(C)C(O)/C(=C\c1ccc(Cl)cc1Cl)n1cncn1 (stereo not given)	inactive	–
O=S(=O)(O)C(F)(F)C(F)(F)C(F)(F)C(F)(F)C(F)(F)C(F)(F)C(F)(F)C(F)(F)F	inactive	10.6 µM (active) and 21.2 µM (active)
Clc1ccccc1-c1nnc(-c2ccccc2Cl)nn1	inactive	–
O=[N+]([O-])/N=C1\NCCN1Cc1ccc(Cl)nc1	inactive	–
ClC1C(Cl)C(Cl)C(Cl)C(Cl)C1Cl (stereo not given)	inactive	–
O=C1c2ccccc2C(=O)N1SC(Cl)(Cl)Cl	inactive	–
CCCN(CCOc1c(Cl)cc(Cl)cc1Cl)C(=O)n1ccnc1	inactive	–
CNC(=O)/C=C(\C)OP(=O)(OC)OC	inactive	–
CCCN(CCC)c1c([N+](=O)[O-])cc(C(F)(F)F)cc1[N+](=O)[O-]	inactive	–
O=C(NC(=O)c1c(F)cccc1F)Nc1ccc(OC(F)(F)C(F)OC(F)(F)F)c(Cl)c1 (stereo not given)	inactive	–
O=C(Nc1ccccc1)Nc1cnns1	inactive	–

SMILES	outcome	AC50
CN1CSC(=S)N(C)C1	inactive	–
COP(=S)(OC)Oc1ccc([N+](=O)[O-])cc1	inactive	–
CC(C)N(C(=O)COc1nnc(C(F)(F)F)s1)c1ccc(F)cc1	inactive	–
CNC(=O)Oc1ccccc1OC(C)C	inactive	–
CCOCN(C(=O)CCl)c1c(C)cccc1CC	–	47.5 µM (active)
O=C(O)CCCOc1ccc(Cl)cc1Cl	inactive	–
C[C@H]1[C@H](c2ccc(Cl)cc2)SC(=O)N1C(=O)NC1CCCCC1	inactive	–
CCC(C)(C)C(=O)OC1=C(c2ccc(Cl)cc2Cl)C(=O)OC12CCCCC2	inactive	–
O=C(O)COc1ccc(Cl)cc1Cl	inactive	–
CCOC1Oc2ccc(OS(C)(=O)=O)cc2C1(C)C (stereo not given)	inactive	–
CCC(C)Nc1c([N+](=O)[O-])cc(C(C)(C)C)cc1[N+](=O)[O-] (stereo not given)	inactive	–
N#Cc1c(Cl)c(Cl)c(Cl)c(C#N)c1Cl	–	47.8 µM (active)
Cc1[nH]c(=O)n(C(C)(C)C)c(=O)c1Cl	inactive	–
CC(C)(C)C(O)C(Oc1ccc(Cl)cc1)n1cncn1 (stereo not given)	inactive	32.2 µM (active) and 47.2 µM (active)
O=[N+]([O-])c1c(Cl)c(Cl)c(Cl)c(Cl)c1Cl	inactive	–
CC(C)OC(=O)Nc1cccc(Cl)c1	inactive	–
Oc1cc(Cl)ccc1Oc1ccc(Cl)cc1Cl	inactive	–
O=C(O)C(F)(F)C(F)(F)C(F)(F)C(F)(F)C(F)(F)C(F)(F)C(F)(F)F	inactive	–
CCc1ccc(C(=O)NN(C(=O)c2cc(C)cc(C)c2)C(C)(C)C)cc1	inactive	–
